High-throughput results from PubChem.
An excerpt weighted towards active compounds, which were near 3.6% of everything screened.
Anthrax LF prot = Bacillus anthracis LF protease inhibitors, primary screen, biochemical, multiplex microsphere, MLPCN library. Lethal factor (Bacillus anthracis), P15917. multiplex microsphere protease cleavage assay. inhibition, % at 10 µM. hit rate 0.12% among 360,000. AID 588501, 2011
BoNT A protease = BoNT/A light chain protease inhibitors, primary screen, biochemical, flow cytometry, MLPCN library; Botulinum neurotoxin type A light chain protease (Clostridium botulinum A str. ATCC 3502); multiplex microsphere protease substrate cleavage; inhibition, % at 10 µM; hit rate 0.17% among 360,000
MazEF act = activators of E. coli MazEF toxin-antitoxin RNase, primary screen, biochemical, fluorescence, uHTS | Endoribonuclease toxin MazF (Escherichia coli (strain K12)), P0AE70 | FAM/BHQ RNA-DNA oligo cleavage fluorescence, 5 h | activation, % at 20 µM | hit rate 0.32% among 350,000; in the data active = activation above about 50%
Target sequence (P0AE70 whole entry, looked up): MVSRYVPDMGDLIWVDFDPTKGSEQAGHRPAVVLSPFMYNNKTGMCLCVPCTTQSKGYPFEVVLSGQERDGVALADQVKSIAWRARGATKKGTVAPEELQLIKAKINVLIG
Autofluor counter = counter-screen for toxin protease inhibitors: compound fluorescence. fluorescence intensity (concentration not given with the values). compound autofluorescence counterscreen, microsphere flow cytometry; hits give high values. AID 624483. hit rate 3.1% among 360,000; in the data active = fluorescence intensity above about 16000; inconclusive = no clear call, values can overlap the other calls
BoNT F protease = BoNT/F light chain protease inhibitors, primary screen, biochemical, flow cytometry, MLPCN library; inhibition, % at 10 µM; hit rate 0.22% among 360,000; Multiplex microsphere protease cleavage assay; in the data active = inhibition above about 35%, passing the limit was not always enough; inconclusive = no clear call, values can overlap the other calls
Of the large screens only hits and unclear results are named; the others gave an inactive call. Cut-off read from the data, not from the text of the source, unless noted: active = inhibition above about 30%; inconclusive = no clear call, values can overlap the other calls; inactive = below that.

Cc1ccc2nc(C(O)C(O)c3nc4ccc(C)cc4[nH]3)[nH]c2c1 (centres undefined)	none
CN(C)S(=O)(=O)N1CCN(S(=O)(=O)N(C)C)CC1	none
COc1cc(C(=O)N(Cc2cccnc2)Cc2cc3cc4c(cc3[nH]c2=O)OCCO4)cc(OC)c1OC	Autofluor counter 22318
Cc1ccc2nc(SCC(=O)c3ccc4c(c3)OCO4)[nH]c2c1	none
COc1ccc(-c2cc3nc4n(c(=O)c3s2)CCCCC4)cc1	none
O=C(Nc1cccc(-c2nn[nH]n2)c1)c1csc2c1CCCC2	none
CCC(C)(C(=O)NC1CCCC1)N(Cc1ccco1)C(=O)c1ccc2c(c1)OCO2 (centres undefined)	Autofluor counter 17659
Cc1cc2cc(C(c3nnnn3Cc3ccccc3)N3CCc4ccccc43)c(=O)[nH]c2cc1C (centres undefined)	BoNT A protease inconclusive, Autofluor counter 21199
COc1ccccc1Nc1cc(C)nc(Nc2ccccc2OC)n1	none
COCCN1CCN(C(=O)c2ccc3oc(CCc4ccccc4)nc3c2)CC1	Autofluor counter inconclusive
COc1cccc(/C=N/n2c(CO)nc3ccccc32)c1OC	BoNT A protease inconclusive, Autofluor counter 21345
CCOC(=O)c1c(C)c(C(=O)NCc2cccnc2)c(C)n1CC	BoNT A protease inconclusive, Autofluor counter 20195
O=S(=O)(Nc1ccccn1)c1ccc(Cl)cc1	Autofluor counter 23792
CN(c1ccccc1C(=O)N1CCCC1)S(C)(=O)=O	BoNT F protease inconclusive
O=C(COc1ccccc1Br)NCc1ccco1	Autofluor counter 16469
O=c1nc(N2CCCCC2)nc2n1CCO2	none
O=C(CSc1nnc(-c2cccs2)n1Cc1ccccc1)NCc1ccc2c(c1)OCO2	none
C#CCn1c(S(=O)(=O)Cc2ccccc2Cl)nc(-c2ccccc2)c1-c1ccccc1	none
O=C(Oc1ccccc1C(=O)N1CCOCC1)c1ccc(Br)cc1	BoNT A protease inconclusive, Autofluor counter 20205
Cc1ccc(CNC(=O)Nc2cccc(C)c2)cc1	none
CCn1c(SCC(=O)Nc2ccc(C)cc2)nnc1-c1ccc(O)cc1	Autofluor counter 17034
Cn1c(=O)n(C)c2cc(/C=C3/NC(=O)N(Cc4ccccc4)C3=O)ccc21	Autofluor counter 20142
CCc1nc2ccc(C(=O)NCCOc3ccc(OC)cc3)cn2c1N(CCC(C)C)CCN(C)C	none (no result: MazEF act)
O=C(O)c1ccc(NC(=S)NC(NC(=O)c2ccco2)C(Cl)(Cl)Cl)cc1 (centres undefined)	Autofluor counter 25206
Cc1nn(C)cc1/C=N/O	Autofluor counter 16844
COc1ccccc1Cc1c(-c2ccc(OC)c(OC)c2)nc2ccc(Cl)cn12	none (no result: MazEF act)
Cc1sc2c(c1C)C(c1ccc(C(C)(C)C)cc1)=NCC(=O)N2CC(=O)Nc1nccs1	Autofluor counter 22414
O=C(N/N=C/c1ccccc1Cl)c1cccc(F)c1	Autofluor counter 16940
COc1ccc(Nc2nc(C(C)(C)C)nc3c2nnn3Cc2ccccc2Cl)cc1OC	none
FC(F)(F)c1cc(C(F)(F)F)n2nc(-c3sccc3-n3cccc3)cc2n1	Autofluor counter 22337
CCn1ncc(C2=NOC(C(=O)Nc3cccnc3)C2)c1C (centres undefined)	Autofluor counter 22133
CCCCn1c(O)c(C(C)=Nc2ccc(OCC)cc2)c(=O)[nH]c1=O	none
CC(C)(C)NC(=O)CN(C(=O)CS(=O)CC(=O)Nc1ccc(F)cc1)c1ccc(Cl)cc1 (centres undefined)	BoNT A protease inconclusive, Autofluor counter 20135
CCOC(=O)c1c(NC(=O)CC(C)C)sc(C(C)=O)c1C	none
COc1ccccc1CNC(=O)C1CCC(CNS(=O)(=O)c2ccc(F)cc2)CC1 (centres undefined)	none
COC(=O)Cc1ccc(NC(C)=O)cc1	none
CC(N=Cc1c(O)[nH]c(=O)[nH]c1=O)c1ccccc1 (centres undefined)	Autofluor counter 17759
O=C(Nc1ccccc1F)c1ccc2ncsc2c1	none
Cc1cccc(CNC(=O)c2ccccc2N)c1	none
CC(C)CCSc1nc(N2CCOCC2)c2c(c1C#N)CC(C)(C)OC2	Autofluor counter 19440
CCC(=O)c1cn(CC(=O)Nc2ccccc2Cl)c2ccccc12	MazEF act 54, BoNT F protease inconclusive
Cc1cc(NS(=O)(=O)c2ccc(NC(=O)c3oc4ccccc4c3C)cc2)no1	Autofluor counter 22342
Cc1ccc(S(=O)(=O)N(C)C)cc1NC(=O)c1cc(S(=O)(=O)N2CCCCC2)ccc1N1CCOCC1	Anthrax LF prot inconclusive
CC(=O)N1CCc2cc(S(=O)(=O)CCC(=O)NCCc3ccccc3)ccc21	none
CC(C)OC(=O)c1ccc(Cn2nnc3ccccc3c2=O)cc1	Autofluor counter 20849
O=C(c1cc(-c2ccc3c(c2)OCO3)on1)N1CCN(c2ccccc2)CC1	Autofluor counter 18888
CS(=O)(=O)N1N=C(c2ccccc2)CC1c1ccc2nccnc2c1 (centres undefined)	none
C[C@H](CO)N1C[C@H](C)[C@@H](CN(C)S(=O)(=O)c2ccccc2)Oc2ccc(NS(=O)(=O)c3ccccc3)cc2C1=O	none
CCOc1ccccc1-n1c(CN2CCN(C(=O)c3ccco3)CC2)nc2ccccc2c1=O	Autofluor counter 23399
COc1ccc(C2(C)NC(=O)N(CC(=O)Nc3ccc(Br)c(C)c3)C2=O)cc1OC (centres undefined)	none
CC(C)NS(=O)(=O)c1ccc(OCC(=O)Nc2ccc(F)cc2F)cc1	Autofluor counter 24368
CCOc1ccccc1NC(=O)C(OC(=O)c1ccc(NC(=O)CC#N)cc1)c1ccccc1 (centres undefined)	none
O=C(OCC(O)C(O)C(O)C(SCc1ccccc1)SCc1ccccc1)c1ccccc1 (centres undefined)	none
COc1ccc(NC(=O)CSc2nc3nc(C)cc(C)c3c(=O)[nH]2)cc1OC	none
O=C1NC(=O)C2(Cc3ccccc3N3CCOCC32)C(=O)N1c1ccccc1 (centres undefined)	Autofluor counter 22770
COc1ccc(C2SCC(=O)Nc3c2c(C)nn3C2CCOC(C)(C)C2)cc1OC (centres undefined)	BoNT A protease inconclusive, Autofluor counter 23587
CCC(=O)Nc1ccc(S(=O)(=O)Nc2cccc(C)c2)cc1OC	Autofluor counter 23804
CC(=O)/C(N=Nc1cc(C)ccc1O)=C(\C)O	MazEF act 104.8
CN(C)CCCNc1cc(C(C)(C)C)nc2c(-c3ccc(Cl)cc3)cnn12	none
COCCn1cnc2c1c(=O)n(Cc1ccc(C#N)cc1)c(=O)n2Cc1ccccc1	none
Clc1ccc(-c2nnc(SCc3nc4ccccc4[nH]3)o2)c(Cl)c1	MazEF act 70
CCOCCc1nnc(NC(=O)C2CC(=O)N(c3ccc(OCC)cc3)C2)s1 (centres undefined)	none
